Screening data as filed in PubChem BioAssay.
NPC1 prom act: activators of NPC1 promoter; Huh7 NPC1 promoter luciferase reporter, 24 h; Potency, µM (series often up to 9.22 µM), inactives show at the top dose activation, usual class: activators; 320,000 compounds, 2.4% hits; AID 485313; further: % of control where 0% means no effect; nearly all actives have a fitted effect of over 60% in size
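NPC1 promoter–luciferase Huh7 cells; 24 h compound; luminescence.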
FLuc counter: inhibits or activates purified firefly luciferase, miR-21 counter-screen | AID 588342 | purified FLuc, Km substrates, luminescence inhibition | P08659 | Potency, µM (titrated, usually from 57.5 µM), for the others: at the highest dose activity change, negative = inhibition, usual class: inhibitors | 360,000 compounds, 6.9% hits;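 further: plate controls were vehicle for no effect and reference inhibitor for full effect; nearly all actives have a fitted effect of over 55% in size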
Target sequence (P08659 whole entry, looked up): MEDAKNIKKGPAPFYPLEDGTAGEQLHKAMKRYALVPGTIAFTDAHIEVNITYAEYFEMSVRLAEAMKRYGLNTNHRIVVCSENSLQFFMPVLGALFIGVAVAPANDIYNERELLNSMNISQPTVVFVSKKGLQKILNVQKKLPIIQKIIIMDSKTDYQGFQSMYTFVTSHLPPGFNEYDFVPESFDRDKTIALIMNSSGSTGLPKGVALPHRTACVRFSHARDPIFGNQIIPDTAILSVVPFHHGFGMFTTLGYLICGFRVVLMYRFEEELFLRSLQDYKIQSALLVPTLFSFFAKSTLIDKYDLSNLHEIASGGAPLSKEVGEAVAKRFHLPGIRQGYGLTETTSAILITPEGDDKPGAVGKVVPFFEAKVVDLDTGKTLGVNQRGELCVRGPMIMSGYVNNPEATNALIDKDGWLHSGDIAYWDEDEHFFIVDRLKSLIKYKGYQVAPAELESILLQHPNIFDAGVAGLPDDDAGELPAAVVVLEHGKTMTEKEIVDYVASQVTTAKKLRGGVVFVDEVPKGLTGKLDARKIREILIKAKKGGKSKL
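Purified P. pyralis luciferase (10nM final) with 10uM D-luciferin and 10uM ATP (Km levels) in 50mM Tris acetate pH 7.5, 10mM Mg acetate, 0.01% Tween-20, 0.05% BSA; qHTS 6-point titration, ~60 µM downward; luminescence read.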
Luc counter: counter-screen: inhibitors of Kinase-Glo firefly luciferase. Kinase-Glo luciferase, ATP luminescence, 8 min. Potency, µM (highest dose often 38.3 µM), without a hit: at the top dose activity change, negative = inhibition, usual class: inhibitors. 200,000 compounds, 0.28% hits. AID 1379; further: on the % scale 0 is the no-effect control and ±100 the full control effect; nearly all actives have a fitted effect of over 60% in size
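Light output from Kinase-Glo luciferase with luciferin and 10 uM ATP in 50 mM imidazole pH 7.2, KCl, MgCl2, Tween 20, BSA; compound pin-delivered, 8-min ambient incubation, then luminescence read.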
ELG1 genotox: induces genotoxicity in HEK293T cells with luciferase-tagged ELG1. Potency, µM (titrated, usually from 46 µM), without a hit: top-dose activity change, positive = activation, usual class: activators. 330,000 compounds, 1.3% hits. HEK293T ELG1-luciferase reporter, luminescence, 16 h; further: % of control where 0% means no effect; nearly all actives have a fitted effect of over 60% in size
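ELG1-luciferase HEK293T cells, 2,000/well; compound pinned in; 16 hr, 37 °C, 5% CO2; ONE-Glo, 30 min RT; luminescence on CCD imager.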
SMN2 splice enh: increases expression of the SMN2 splice variant; 210,000 compounds, 2.8% hits; HEK293 SMN2-luciferase splicing reporter, luminescence, 30-36 h; Potency, µM (titrated, usually from 46.1 µM), inactives show at the top dose activity change, positive = activation, actives largely listed as activators; AID 1458; further: % of control where 0% means no effect; nearly all actives have a fitted effect of over 55% in size
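qHTS luciferase splicing reporter: luminescence rises when SMN2 exon 7 is included in transfected HEK293 cells. Compound exposure lasted 30-36 h at 37C, with 4.5 mM final sodium butyrate as control, followed by a ONE-Glo read.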
Rab9 prom act: activators of Rab9 promoter | Huh7 Rab9 promoter-luciferase reporter, luminescence, 24 h | Potency, µM (highest dose often 9.22 µM), for the others: top-dose activation, negative = inhibition, usual class: activators | 320,000 compounds, 2.8% hits | AID 485297; further: % of control where 0% means no effect; nearly all actives have a fitted effect of over 60% in size
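Using Huh7 cells stably transfected with Rab9 promoter–luciferase, compounds were incubated 24 h at 37 °C, 5% CO2; luciferase luminescence was read 10 min after reagent addition.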
The depositor's hits bear a star; ? = inconclusive; . = no result given; [ ] = remark or other dose. This is a sample that favours compounds with a hit; in the whole collection about 7.3% have one here. The call rests on the fitted dose curve; in most records, active means well fitted curve in the direction sought with a large enough effect; inconclusive means small, poorly fitted or top-dose-only effect, or another doubt; inactive means no such curve, though single readings can be large; an effect the other way counts as inactive or inconclusive. Potency means the concentration at half of the fitted maximal effect.

SMILES	NPC1 prom act	FLuc counter	Luc counter	ELG1 genotox	SMN2 splice enh	Rab9 prom act
CCOCC(=O)N1CCCC(C(=O)OCC)C1 (stereo not drawn)	-3%	3%	0%	-1%	0%	-8%
Cc1cc(C)c(OCC(=O)Nc2nc3ccccc3[nH]2)c(C)c1	1%	-13%	2%	1%	3%	-1%
CC(=O)Nc1ccc(NC(=O)CSc2nnc(-c3cc(C)[nH]n3)n2N)cc1	-13%	-12%	.	0%	.	-1%
Cc1ccc2c(COC(=O)c3ccc(C)c(C)c3)cc(=O)oc2c1	20%	6%	.	6%	.	?
O=C(NC(=S)Nc1ccc(S(=O)(=O)Nc2nccs2)cc1)c1ccc(F)cc1	-1%	4%	4%	0%	-17%	-2%
Cc1sc2nc3c(SC(C)C(=O)O)cc(C(=O)c4ccccc4O)cn3c(=O)c2c1C (stereo not drawn)	-5%	21µM*	2%	5%	13%	-11%
C=CCn1c(SCC(=O)c2ccc(F)cc2)nnc1-c1ccc2c(c1)OCO2	-3%	-16%	-1%	-13%	-18%	-1%
N#Cc1nc(-c2ccco2)oc1NCc1ccco1	-1%	-2%	-1%	4%	-6%	2%
COc1ccc(-c2noc(-c3ccc(Cl)cc3)n2)cc1	2.5µM*	2.1µM*	-1%	5.6µM*	11µM*	?
COC(=O)c1cc(-c2ccc(Cl)cc2Cl)n[nH]1	1%	15µM*	-1%	?	21%	-2%
O=C(COC(=O)c1ccc(-c2nnc(-c3ccccc3)o2)cc1)c1ccccc1	0.56µM*	4%	2%	?	2.8µM*	0.56µM*
Cc1ccc(-c2nnc(NC(=O)c3ccco3)s2)cc1	2.2µM*	1.5µM*	.	4.6µM*	.	2.2µM*
N/C(=N\OC(=O)c1ccoc1)c1ccc(Br)cc1	2.5µM*	6.7µM*	.	3.7µM*	.	3.2µM*
Cc1ccc(OCC(=O)NNC(=S)NC(=O)c2cccs2)c(C)c1	1%	-6%	.	2%	.	-2%
CCOC(=O)c1sc(NC(=O)Nc2ccccc2Cl)cc1C	0.71µM*	0.43µM*	?	?	0.71µM*	0.63µM*
Cc1ccc(C(C)NC(=O)c2cc(C)oc2C)cc1 (stereo not drawn)	-2%	3%	-8%	2%	-15%	4%
CC(=O)Nc1cccc(NC(=O)c2ccccc2OCc2ccccc2)c1	-3%	-12%	.	-21%	.	3%
O=C(N/N=C/C(Br)=C\c1ccccc1)c1cccs1	2.2µM*	2.1µM*	.	?	.	1.6µM*
CCc1cccc(C)c1NC(=O)c1cc2ccccc2o1	.	-5%	.	.	-29%	.
COC(=O)c1ccc(NC(=O)CCc2c(C)nn(-c3ccc(N4CCCCC4)nn3)c2C)cc1	.	9.5µM*	.	.	.	.
CCCCOc1ccc(-c2csc(N)n2)cc1[N+](=O)[O-]	2.5µM*	3.8µM*	-1%	?	13µM*	2.8µM*
O=C(Cn1c(C(F)(F)F)nc2ccccc21)c1ccc(Br)cc1	-1%	0%	-4%	-5%	-29%	-5%
COc1ccc(/C=C/C(=O)c2ccc(O)cc2)cc1	11%	3.4µM*	.	?	.	?
O=C(N/N=C/c1ccccc1[N+](=O)[O-])c1ccc2c(c1)OCCO2	0.63µM*	0.24µM*	.	?	.	?
COc1ccc(-c2nc(-c3cccnc3)no2)cc1OC	?	17µM*	.	?	.	?
SMILES	NPC1 prom act	FLuc counter	Luc counter	ELG1 genotox	SMN2 splice enh	Rab9 prom act
Cc1onc(-c2c(Cl)cccc2Cl)c1/C(N)=N/OC(=O)C1CC1	0%	1%	.	-1%	.	4%
Cc1cc(C)c(NC(=O)COC(=O)CCn2c(C)csc2=O)c(C)c1	-3%	5%	.	1%	.	14%
CC(C)N(Cc1cc2ccccc2[nH]c1=O)C(=O)C1CCCCC1	1%	2%	-2%	-2%	18%	-2%
COc1cc(OC)cc(-c2sc3ccccc3c(=O)c2I)c1	.	.	5%[39.9 µM]	.	.	.
CN1CCN(C(=O)c2cc3sc4ccccc4c3s2)CC1	0.63µM*	3µM*	.	?	.	0.71µM*
CS(=O)(=O)c1ccc2nc(NC(=O)c3ccccc3)sc2c1	0.63µM*	2.1µM*	.	?	.	0.5µM*
COc1ccccc1OCC(=O)Nc1c2c(nn1-c1ccc(C)cc1)CS(=O)(=O)C2	1%	1%	.	-4%	.	1%
NCCOc1ccccc1-c1ccccc1	-2%	6%	-3%	0%	25%	4.5µM*
COc1ccc(/C=C/C(=O)c2c(O)c(OC)c3occc3c2OC)cc1	-6%	?	0%	-5%	.	-1%
CC(C)CC(NC(=O)C1CCC(C)CC1)C(=O)N1CCN(c2ccccn2)CC1 (stereo not drawn)	0%	10%	0%	-3%	20%	-1%
c1ccc(-c2noc(-c3ccc4c(c3)OCO4)n2)nc1	?	0.24µM*	2.8µM*	?	0.5µM*	?
CC(C)(C)C1CCC(=NNc2nc3ccccc3[nH]2)CC1 (stereo not drawn)	2%	13µM*	-20%	0%	29%	17%
CC12CCC(=O)N1C(C(=O)Nc1nc3ccc(Cl)cc3s1)CS2 (stereo not drawn)	1%	?	.	6%	.	13%
C/C(=N\NC(=O)c1ccccc1OCCOc1ccccc1)c1ccccc1F	-3%	?	.	-10%	.	2%
Cc1cccc(/C=N\NC(=O)c2ccc(Cl)cc2)c1O	-22%	1.5µM*	-4%	?	.	?
C=C(C)Cn1c(SCC(=O)c2ccccc2)nc2sc3c(c2c1=O)CCCC3	.	-1%	.	.	5.6µM*	.
O=C(Nc1ccc(N2CCOCC2)c(Cl)c1)c1cccnc1	26%	?	0%	21µM*	?	25%
O=C1Nc2ccccc2/C1=C\C(=O)c1ccccc1	-5%	?	.	1%	.	-1%
C=CCOc1cccc(/C=C/c2nc3ccccc3c(=O)[nH]2)c1	?	1.5µM*	.	9.2µM*	.	3.5µM*
O=C(OCC(=O)N1CCN(S(=O)(=O)c2ccccc2)CC1)C1CCC1	.	.	.	0%	.	.
O=c1[nH]c(=O)n([C@@H]2O[C@H](CO)[C@@H](O)[C@H]2O)cc1Br	.	.	1%	.	.	.
CC(=O)n1cc(/C=C2/N=C(c3ccccc3)OC2=O)c2ccccc21	-2%	5.4µM*	3%	1%	-2%	-1%
N[C@@H](CO)c1cn([C@@H](Cc2cc3ccccc3[nH]2)C(=O)N2CCNCC2)nn1	-4%	1%	.	2%	.	-6%
CN1C(=O)CSc2ccc(C(=O)O)cc21	-5%	1%	-2%	6%	-4%	5%
